Reference: ChEMBL document CHEMBL3433997, “St. Jude Leishmania screening dataset” (2016)

molecular target: Hexose transporter 1 (Plasmodium falciparum) (UniProt O97467); experiment: ST_JUDE_LEISH: Cytotoxicity at 2uM final concentration against transgenic Leishmania Mexicana promastigotes LmPfHT that are glucose transport deficient and complemented with the Plasmodium falciparum hexose transporter. Activity is measured by DNA content using SYBR green in vitro; assay type: functional

Row | Structure (SMILES) | inhibition [%]
1 | O=C(Nc1cccc(CN2CCCN(Cc3cccc(Cl)c3)CC2)c1)c1ccc(Cl)c(Cl)c1 | 1.9
2 | Clc1ccccc1C=NN=c1cc[nH]c2ccccc12 | 5.58
3 | c1cncc(-c2cccc(CNc3nccc(Nc4ccc(OCCN5CCOCC5)cc4)n3)c2)c1 | 1
4 | Cc1cccc2nc(-c3cccc(-c4ccc(NC(=O)C(=O)c5cccn5C)cc4)c3)[nH]c12 | 0.6
5 | O=C(Nc1ccc2c(c1)CCN(C1CCC1)CC2)c1cn(-c2ccccc2)nc1-c1ccccc1 | 3.65
6 | CCCn1c(O)nnc1SCC(=O)Nc1cc(C(F)(F)F)ccc1Cl | 4.55
7 | O=C(Cc1ccccc1)NC1(c2ccccc2)CCN(CCc2c[nH]c3ccc(F)cc23)CC1 | 0.25
8 | COc1ccc(NC(=O)/C=C/c2ccc(Cl)c(C(F)(F)F)c2)cc1OCCN(C(C)C)C(C)C | 8.04
9 | O=C(NCCCCCN1CCC(c2c[nH]c3ccccc23)CC1)Nc1cccc(I)c1 | 12.6
10 | CC(CCc1ccccc1)NCC(O)c1cccc([N+](=O)[O-])c1 (stereo unspecified) | -2.9
11 | CCN(c1ccccc1)S(=O)(=O)c1ccc(OC)c(NC(=O)c2cccc(C(F)(F)F)c2)c1 | 7.45
12 | COc1ccc(Nc2nc(NCc3cccc(NS(C)(=O)=O)c3)cc(-c3ccc(OC)cc3)n2)cc1 | 5.23
13 | CC(C)c1ccc(NC(=O)Nc2ccc(CCNCCCc3ccccc3)cc2)cc1 | 0.01
14 | Cc1nc(C)c(-c2ccc(Br)cc2)c(O)c1Br | -1.35
15 | N#Cc1cncc(-c2nc3c(N4CCC(Cc5ccccc5)CC4)cccc3n2C2CCNC2)c1 (stereo unspecified) | -0.39
16 | COc1ccccc1NC(=S)N/N=C/c1ccc(O)cc1O | 6.07
